Test results: PubChem BioAssay (NCI)
This is part of a sample that, as a whole, favours compounds with a hit. Of some 79,000 tested, about 15% had one in any assay. Activity calls are given as the source filed them. Cut-off read from the data, not from the text of the source: active = growth inhibition above about 70%; inactive = the rest.

Experiments:
[1] = NCI Yeast Anticancer Drug Screen. Data for the rad50 strain (AID 155);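 note: 0% = growth of vehicle-only cultures of the same strain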; conditions: S. cerevisiae rad50 strain growth inhibition, active compounds read high
Procedure, shortened: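 Vehicle-treated cultures provide the reference for the growth inhibition reported for compound-exposed, repair-deficient yeast.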

[2] = NCI Yeast Anticancer Drug Screen. Data for the mec2-1 strain (AID 157); conditions: S. cerevisiae mec2-1 strain, active compounds read high
Procedure, shortened: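 Mutant yeast (mec2-1) grown with compound; growth inhibition relative to vehicle control reported.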

[3] = NCI Yeast Anticancer Drug Screen. Data for the sgs1 mgt1 strain (AID 161);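 note: 0% = growth of cultures given vehicle only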; conditions: S. cerevisiae sgs1 mgt1 strain, active compounds read high
Procedure, shortened: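 Yeast cells carrying a defined DNA-repair defect were exposed to test compounds. Growth inhibition was measured relative to vehicle-treated controls.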

[4] = NCI Yeast Anticancer Drug Screen. Data for the cln2 rad14 strain (AID 165);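 note: 0% = growth equal to vehicle treated cultures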; conditions: S. cerevisiae cln2 rad14 strain, active compounds read high
Procedure, shortened: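 Readout is yeast growth inhibition versus vehicle-treated controls, using a strain with cln2 and rad14 alterations exposed to compound.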

[5] = NCI Yeast Anticancer Drug Screen. Data for the bub3 strain (AID 167); conditions: S. cerevisiae bub3 mutant strain, active compounds read high
Procedure, shortened: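 Mutant yeast screening strain plus compound; vehicle-treated cultures serve as the 0% inhibition reference.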

[6] = NCI Yeast Anticancer Drug Screen. Data for the mlh1 rad18 strain (AID 175); conditions: S. cerevisiae mlh1 rad18 strain growth inhibition, active compounds read high
Procedure, shortened: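 Genetically defined yeast (DNA repair-deficient) exposed to compounds; growth inhibition determined relative to vehicle.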

[7] = at 5.0 µM (retest, dose inferred, filed as 0.5)
[8] = at 50.0 µM (retest, dose inferred, filed as 5.0)

Measured: growth inhibition

Cc1nc2c(Cl)cccc2c2ccccc12
inactive: [1]; [7] 14% | [2]; [7] 4% | [3]; [7] 5% | [4]; [7] -10% | [5]; [7] -1% | [6]; [7] 18%
active: [1]; [8] 94% | [1]; at 50.0 µM 94.2% | [2]; [8] 93% | [2]; at 50.0 µM 85.7% | [3]; [8] 95% | [3]; at 50.0 µM 87.5% | [4]; [8] 95% | [4]; at 50.0 µM 88% | [5]; [8] 95% | [5]; at 50.0 µM 93.4% | [6]; [8] 98% | [6]; at 50.0 µM 94.5%

c1ccc(NNc2ccc3ccccc3n2)cc1
inactive: [1]; [7] 3% | [1]; at 50.0 µM 38.6% | [2]; [7] -21% | [2]; [8] 2% | [2]; at 50.0 µM 44.6% | [3]; [7] -3% | [3]; [8] 18% | [4]; [7] -6% | [4]; [8] -1% | [4]; at 50.0 µM 39% | [5]; [7] 24% | [6]; [7] 0% | [6]; [8] 40% | [6]; at 50.0 µM 65.8%
active: [1]; [8] 96% | [3]; at 50.0 µM 77.2% | [5]; [8] 85% | [5]; at 50.0 µM 77.6%

C=C(CN(C)C)C(=O)c1ccc(C)cc1C
active: [1]; [8] 99% | [1]; at 50.0 µM 99.4% | [2]; [8] 99% | [2]; at 50.0 µM 99.5% | [3]; [8] 99% | [3]; at 50.0 µM 99.4% | [4]; [8] 99% | [4]; at 50.0 µM 99.3% | [5]; [7] 77% | [5]; [8] 99% | [6]; [7] 74% | [6]; [8] 99% | [6]; at 50.0 µM 99.2%
inactive: [1]; [7] 34% | [2]; [7] 18% | [3]; [7] 64% | [4]; [7] 24% | [5]; at 50.0 µM 56%
